The text below walks through data of the supplement of paper PMC7380943.

± gives the standard deviation of the averaged measurements.
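Further: compound given one day before doxycycline, which switches on I-SceI endonuclease expression to create double-strand breaks within the integrated reporter.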

This test deals with CLZ3 (HCA2 human fibroblast dual HR-NHEJ reporter). Description: HR repair efficiency (tdTomato+ cells) relative to control (log10 fold); higher = more homologous recombination. The settings on record: 5 µM; doxycycline 0.5 ug/mL.
For `C=C1C[C@]2(O)O[C@@]3(CC2=C(C)C)[C@@H](C)CC[C@@H]13` [Isocurcumenol], the “HR repair efficiency (log10)” value is -0.239. `CC(C)[C@@H]1[C@H]2OC(=O)[C@@H]1[C@@H]1CC[C@@H]3CN(C)[C@H]2[C@@]31C` [Dendrobine]: the “HR repair efficiency (log10)” value stood at 0.272. The figure for `COc1cc2ccc(=O)oc2cc1O` [Scopoletin] is -0.177; for `OC[C@@H]1O[C@@H](OC[C@H]2O[C@@H](OC/C=C/c3ccccc3)[C@H](O)[C@@H](O)[C@@H]2O)[C@H](O)[C@H]1O` [Rosarin] it is 0.118; for `COc1cc([C@@H]2Oc3c(O)cc([C@H]4Oc5cc(O)cc(O)c5C(=O)[C@@H]4O)cc3[C@H]2CO)ccc1O` [Silicristin] it is 0.068. `C/C=C1\[C@H]2C=C(C)C[C@]1(N)c1ccc(=O)[nH]c1C2` [Huperzine-A]: the “HR repair efficiency (log10)” value amounted to 0.0391.

For the molecule `CC(C)[C@@H](C)/C=C/[C@@H](C)[C@H]1CC[C@H]2C3=CC=C4C[C@@H](O)CC[C@]4(C)[C@H]3CC[C@]12C` [Ergosterol], the “HR repair efficiency (log10)” value was 0.141. Turning to `OC[C@H]1O[C@H](OC[C@H]2O[C@H](O[C@]3(CO)O[C@H](CO)[C@@H](O)[C@@H]3O)[C@H](O)[C@@H](O)[C@@H]2O)[C@H](O)[C@@H](O)[C@H]1O` [Raffinose], the “HR repair efficiency (log10)” value was -0.00512.

As for `C[C@@H]1O[C@@H](O[C@H]2[C@H](Oc3c(-c4ccc(O)cc4)oc4cc(O)cc(O)c4c3=O)O[C@H](CO)[C@@H](O)[C@@H]2O)[C@H](O)[C@H](O)[C@H]1O` [Kaempferol 3-O-Neohesperidoside], the “HR repair efficiency (log10)” value amounted to 0.307.

`c1cc2c(cc1O[C@H]1OC[C@H]3[C@@H]1CO[C@@H]3c1ccc3c(c1)OCO3)OCO2` [Sesamolin]: the “HR repair efficiency (log10)” value came to 0.22.

Consider `OC[C@H]1O[C@H](OC[C@H]2O[C@@H](O[C@@H]3OC=C[C@H]4[C@H](O)[C@@H]5O[C@]5(CO)[C@@H]34)[C@H](O)[C@@H](O)[C@@H]2O)[C@H](O)[C@@H](O)[C@H]1O` [Rehmannioside A], for which the “HR repair efficiency (log10)” value is -0.0566.

In the case of `O=C(/C=C/C=C/c1ccc2c(c1)OCO2)N1CCCCC1` [Piperine], the “HR repair efficiency (log10)” value amounted to 0.0832. The same measure for `O=C(O)Cc1c(C=CC(=O)OC(Cc2ccc(O)c(O)c2)C(=O)O)ccc(O)c1O` (centres undefined) [Salvianolic Acid D]: 0.105; for `COc1cc(C(=O)O)cc(OC)c1O` [Syringic acid]: -0.177. Take `CC1(C)CC[C@]2(C(=O)O)[C@H](O)C[C@]3(C)C(=CC[C@@H]4[C@@]5(C)CC[C@H](O)C(C)(C)[C@@H]5CC[C@]43C)[C@H]2C1` [Echinocystic acid]: the “HR repair efficiency (log10)” value worked out at 0.0642. `O=c1cc(-c2ccc(O)cc2)oc2cc(O)c(O)c(O)c12` [Scutellarein]: the “HR repair efficiency (log10)” value is -0.025.

Take `COc1ccc(C[C@H]2COC(=O)[C@@H]2Cc2ccc(O[C@@H]3O[C@H](CO)[C@@H](O)[C@H](O)[C@H]3O)c(OC)c2)cc1OC` [Arctiin]: the “HR repair efficiency (log10)” value is -0.203 ± 0.1. As to `COc1c(O[C@@H]2O[C@H](CO)[C@@H](O)[C@H](O)[C@H]2O)cc2occ(-c3ccc(O)cc3)c(=O)c2c1O` [Tectoridin], the “HR repair efficiency (log10)” value worked out at 0.192. For `CC1(C)O[C@H]2CC(=O)OC[C@]23[C@H]2CC[C@@]4(C)[C@H](c5ccoc5)OC(=O)[C@H]5O[C@]54[C@]2(C)C(=O)C[C@@H]13` [Limonin], the “HR repair efficiency (log10)” value was -0.00925.

As to `COc1ccc(-c2oc3c(CC=C(C)C)c(O[C@@H]4O[C@H](CO)[C@@H](O)[C@H](O)[C@H]4O)cc(O)c3c(=O)c2O[C@@H]2O[C@@H](C)[C@H](O)[C@@H](O)[C@H]2O[C@@H]2OC[C@@H](O)[C@H](O)[C@H]2O)cc1` [Epimedin B], the “HR repair efficiency (log10)” value was -0.0516. The figure for `CC(/C=C/C=C(\C)C(=O)O[C@@H]1O[C@H](CO[C@@H]2O[C@H](CO)[C@@H](O)[C@H](O)[C@H]2O)[C@@H](O)[C@H](O)[C@H]1O)=C\C=C\C=C(C)\C=C\C=C(/C)C(=O)O[C@@H]1O[C@H](CO[C@@H]2O[C@H](CO)[C@@H](O)[C@H](O)[C@H]2O)[C@@H](O)[C@H](O)[C@H]1O` [Crocin I] is 0.076; for `O=c1c(O)cc([C@H]2Oc3cc(O)cc(O)c3C[C@H]2O)cc2c([C@H]3Oc4cc(O)cc(O)c4C[C@H]3O)cc(O)c(O)c12` [Theaflavin] it is 0.0415. Regarding `COC(=O)C1=CO[C@@H](O[C@@H]2O[C@H](CO)[C@@H](O)[C@H](O)[C@H]2O)[C@@H]2C(CO)=CC[C@H]12` [Geniposide], the “HR repair efficiency (log10)” value was 0.172. Regarding `COc1ccc(/C=C/C(=O)O)cc1O` [Isoferulic acid], the “HR repair efficiency (log10)” value was -0.0013.
